From PubChem BioAssay (NCI)
This is part of a sample that, as a whole, favours compounds with a hit. Of some 83,000 tested, about 20% had one in any assay.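 Treatment: one concentration, 48 hours, 96-well format. Scoring: percent growth, with anything below 10 considered active.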 The source made the active and inactive calls.

How the values were obtained:
Assay in all cases: NCI-60 one-dose screen, 48 h (100 = growth as untreated, 0 = no growth, -100 = all killed)
Conditions in all cases: 10 µM unless noted
[1] = test system: HCT-15 colon
[2] = test system: HT29 colon
[3] = test system: SNB-75 CNS
[4] = test system: U251 CNS
[5] = test system: PC-3 prostate
[6] = test system: SK-MEL-5 melanoma
[7] = test system: UACC-62 melanoma
[8] = test system: LOX IMVI melanoma
[9] = test system: SK-MEL-28 melanoma
[10] = test system: SK-MEL-2 melanoma
[11] = test system: EKVX NSCLC
[12] = test system: SN12C renal
[13] = test system: UO-31 renal
[14] = test system: TK-10 renal
[15] = test system: ACHN renal
[16] = test system: CAKI-1 renal
[17] = test system: A498 renal
[18] = test system: CCRF-CEM leukemia
[19] = test system: MOLT-4 leukemia
[20] = test system: SNB-19 CNS

Measured: growth

CC(C)(C)OC(=O)N1CCCN(CCNc2nccc(-c3c(-c4cccc(O)c4)nc4sccn34)n2)S1(=O)=O
inactive: [1] 99.9% | [2] 56.7% | [3] 84% | [4] 117% | [5] 85% | [6] 86.9% | [7] 12.1% | [8] 32.3% | [9] 45.4% | [10] 103% | [11] 112% | [12] 82.7% | [13] 74.5% | [14] 121% | [15] 66.6% | [16] 49.4% | [17] 127% | [18] 75.8% | [19] 90.8%

CCCCCCCCCCCCCC
inactive: [1] 106% | [3] 72.4% | [5] 88.1% | [6] 108% | [8] 94.9% | [9] 106% | [11] 95.2% | [13] 98.6% | [15] 111% | [16] 98.9% | [18] 90.4% | [19] 111%

CCN(CC)CCCCCCCCNc1c2ccc(Cl)cc2nc2ccc(OC)cc12
active: [1] -39% | [3] -85.6% | [20] -30.9% | [5] -56.4% | [6] -97.7% | [7] -82.1% | [8] -78.2% | [9] -85.8% | [11] -12.2% | [12] -19.7% | [13] -56.2% | [15] -58% | [16] -1.58% | [17] -92.5% | [18] -26.5% | [19] -45.8%

O=C(Nc1cccc(-n2ccc3c(NC(=O)c4ccccc4)nccc32)c1)c1ccc(Cl)c(Cl)c1
active: [1] -62% | [3] 2.32% | [20] -40.3% | [5] -60.5% | [6] -100% | [7] -61.3% | [8] -84.4% | [9] -60.4% | [11] -33.3% | [12] -83.8% | [15] -75.9% | [16] -71.7% | [17] -2.71% | [18] -41.6%

Cc1ccc(C)c2c1SC1=NNC(Oc3ccc(Cl)cc3)=C(C#N)C(=N)N12
inactive: [1] 104% | [2] 103% | [3] 92.2% | [4] 98.4% | [5] 85% | [6] 93.5% | [7] 97.1% | [8] 99.7% | [9] 107% | [10] 132% | [11] 100% | [12] 117% | [13] 85.3% | [14] 125% | [15] 90.6% | [16] 87.4% | [17] 87.1% | [18] 96.8% | [19] 85.2%

FC(F)(F)c1cc(-c2nnc3n2N=C(Cl)CS3)cc(C(F)(F)F)c1
inactive: [1] 96.8% | [2] 113% | [20] 107% | [5] 96.2% | [6] 98.9% | [7] 101% | [8] 77.1% | [9] 134% | [10] 123% | [12] 82.1% | [13] 97.9% | [14] 118% | [15] 110% | [17] 108% | [18] 20.5%
active: [19] -17.6%

COC(=O)OC1C(O[C@H]2C[C@H]3[C@@H]4CC=C5C[C@@H](O)CC[C@]5(C)[C@H]4CC[C@]3(C)[C@H]2[C@H](C)C(=O)CCC(C)C)OCC(O)C1OC1OCC(O)C(O)C1OC(=O)c1ccc(OC)cc1 (some centres not stated)
inactive: [11] 14.3% | [12] 43.4% | [15] 31.6%
active: [1] -40.9% | [2] 4.87% | [3] 0.635% | [4] -18.5% | [5] -18.8% | [6] -71.5% | [7] -29% | [8] -38.7% | [9] -55.3% | [10] -46.1% | [13] -40.4% | [14] 0.902% | [16] -16.6% | [17] -74% | [18] -25.9% | [19] -36.5%

c1cc2c(cc1-c1cnc3nonc3n1)OCO2
inactive: [1] 57.1% | [2] 109% | [3] 96.8% | [4] 94.2% | [5] 56.8% | [6] 91.2% | [7] 66% | [8] 84.9% | [9] 104% | [10] 115% | [11] 93.4% | [12] 103% | [13] 87.9% | [14] 105% | [15] 73.3% | [16] 84.4% | [17] 86.9% | [18] 46% | [19] 80.3%

ClCCn1cnc2c(SCc3ccccc3Cl)ncnc21
active: [8] 7.06% | [19] -28%
inactive: [1] 21.3% | [2] 26.3% | [3] 79.2% | [4] 30.4% | [5] 38.7% | [6] 38.4% | [7] 33.7% | [9] 47.3% | [11] 66.8% | [12] 44.8% | [14] 34.4% | [15] 38.4% | [16] 47.6% | [17] 39% | [18] 24.2%

N#Cc1ccc(-c2ccc(-c3cccs3)o2)cc1F
inactive: [1] 79.7% | [2] 84.5% | [3] 44.9% | [4] 67.2% | [5] 87.5% | [6] 84.4% | [7] 81.6% | [8] 80.2% | [9] 91.9% | [10] 70.8% | [12] 89.1% | [13] 73.7% | [14] 89.9% | [15] 64% | [16] 78.1% | [17] 95.9% | [19] 66.3%

COc1ccc(-n2nc(C(=O)Nc3ccc(F)cc3)nc2-c2cc(OC)c(OC)c(OC)c2)cc1
inactive: [1] 82.2% | [2] 95.8% | [20] 92.3% | [5] 79.2% | [6] 80.3% | [7] 83.7% | [8] 94.3% | [9] 119% | [10] 102% | [12] 92.4% | [14] 112% | [15] 89.8% | [17] 66.6% | [18] 83.2% | [19] 69.9%

O=C(N/N=C\c1cc(Br)ccc1O)c1ccncc1
inactive: [1] 21.4% | [2] 36.3% | [3] 76.4% | [5] 48.3% | [6] 39.8% | [8] 18% | [9] 45.8% | [10] 31.4% | [11] 29.6% | [12] 46.5% | [13] 23.4% | [14] 43.7% | [15] 27.3% | [16] 24.7% | [17] 74.1%
active: [7] 1.24% | [18] 8.77% | [19] -10.7%

Clc1ccc(Cl)c(N=Cc2ccc3c(c2)OCO3)c1
inactive: [1] 106% | [2] 110% | [3] 103% | [4] 104% | [5] 107% | [6] 106% | [7] 103% | [8] 95.2% | [9] 116% | [11] 98.8% | [12] 105% | [13] 86.6% | [14] 107% | [15] 114% | [16] 94.6% | [17] 91.6% | [18] 106% | [19] 106%

COc1cc2ccc(C(C)=O)cc2cc1OC
inactive: [1] 97.3% | [2] 112% | [20] 104% | [5] 91.2% | [6] 96.5% | [7] 89.4% | [8] 92.3% | [9] 131% | [10] 108% | [12] 95.1% | [13] 72.4% | [14] 138% | [15] 91.9% | [17] 65% | [18] 118%

CCCCCCCC/C=C/CCCCCCCC1=NC(C)(C)CN1c1ccccc1
inactive: [1] 80.5% | [2] 66.8% | [3] 90% | [4] 84.5% | [5] 64% | [6] 92.4% | [7] 75.2% | [8] 85.3% | [9] 103% | [10] 92.6% | [11] 105% | [12] 95.5% | [13] 61.7% | [14] 118% | [15] 101% | [16] 90.1% | [17] 105% | [18] 64.2% | [19] 85.7%

CC(C)(C)c1cc(C[P+](c2ccccc2)(c2ccccc2)c2ccccc2)cc(C(C)(C)C)c1O
active: [2] -13.1% | [3] 2.05% | [4] 5.39% | [5] -10.5% | [6] -96.9% | [7] -3.2% | [8] 5.93% | [13] -11.4% | [14] -3.05% | [15] -10.8% | [16] -2.21% | [17] -17.1% | [19] -7.18%
inactive: [1] 23.2% | [9] 38.4% | [12] 12.2%

O=C1/C(=C/c2cc(F)cc(F)c2)Cc2cc(F)cc(F)c21
inactive: [1] 95.4% | [2] 92.3% | [3] 93.9% | [4] 104% | [5] 88.1% | [6] 76.8% | [7] 85.6% | [8] 86.8% | [9] 96.7% | [11] 88% | [12] 106% | [13] 70.9% | [14] 102% | [15] 92.7% | [16] 77.6% | [17] 90.2% | [18] 110% | [19] 87.3%
